This is part of a sample that, as a whole, favours compounds with a hit. Of some 79,000 tested, about 15% had one in any assay. Active and inactive are the calls of the source. Cut-off read from the data, not from the text of the source: active = growth inhibition above about 70%; inactive = the rest.
How the values were obtained:
[1] = NCI Yeast Anticancer Drug Screen. Data for the rad52 strain (AID 147);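 note: 0% = growth of vehicle-treated control cultures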; details: S. cerevisiae rad52 mutant growth inhibition, active compounds read high
How it was run: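 Inhibition of yeast growth, referenced to vehicle controls, was the measured output for a strain with defective DNA damage repair.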

[2] = NCI Yeast Anticancer Drug Screen. Data for the wt1 strain (AID 149);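 note: 0% = growth of vehicle-treated wt1 cultures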; details: S. cerevisiae wt1 strain (SPY 50644) growth inhibition, active compounds read high
How it was run: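 Vehicle-normalised growth inhibition; strain wt1; compound exposure.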

[3] = NCI Yeast Anticancer Drug Screen. Data for the rad50EPP+ strain (AID 151);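 note: 0% = growth of vehicle-treated control cultures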; details: S. cerevisiae rad50 mutant strain, active compounds read high
How it was run: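 Genetically defined yeast (rad50EPP+, DNA damage repair alteration) is grown with compound, and inhibition of growth is expressed relative to vehicle-treated controls.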

[4] = NCI Yeast Anticancer Drug Screen. Data for the mgt1 strain (AID 153); details: S. cerevisiae mgt1 mutant growth inhibition, active compounds read high
How it was run: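 In the mgt1 strain, test compounds were added and growth inhibition was determined relative to vehicle-treated controls.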

[5] = NCI Yeast Anticancer Drug Screen. Data for the rad50 strain (AID 155);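 note: 0% = growth of vehicle-only cultures of the same strain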; details: S. cerevisiae rad50 strain growth inhibition, active compounds read high
How it was run: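 A DNA repair-deficient yeast mutant serves as the test organism; compound-induced growth inhibition is calculated against vehicle-treated cells.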

[6] = NCI Yeast Anticancer Drug Screen. Data for the mec2-1 strain (AID 157); details: S. cerevisiae mec2-1 strain, active compounds read high
How it was run: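 Each compound was tested on mec2-1 yeast, a strain altered in DNA damage repair or cell cycle control. Growth inhibition is reported relative to vehicle.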

[7] = NCI Yeast Anticancer Drug Screen. Data for the rad14 strain (AID 159);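 note: 0% = growth of vehicle-treated control cultures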; details: S. cerevisiae rad14 strain growth inhibition, active compounds read high
How it was run: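 Vehicle-treated cultures served as the baseline for growth inhibition of a DNA repair-mutant yeast strain exposed to each compound.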

[8] = NCI Yeast Anticancer Drug Screen. Data for the sgs1 mgt1 strain (AID 161);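 note: 0% = growth of cultures given vehicle only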; details: S. cerevisiae sgs1 mgt1 strain, active compounds read high
How it was run: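 Genetically altered yeast, compound exposure, growth inhibition relative to vehicle.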

[9] = NCI Yeast Anticancer Drug Screen. Data for the CLN2oe strain (AID 163);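 note: 0% = growth of vehicle-only control cultures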; details: S. cerevisiae CLN2oe strain, active compounds read high
How it was run: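 First, the altered yeast strain was treated with each compound; second, its growth was measured; finally, inhibition was derived by comparison with vehicle controls.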

[10] = NCI Yeast Anticancer Drug Screen. Data for the cln2 rad14 strain (AID 165);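 note: 0% = growth equal to vehicle treated cultures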; details: S. cerevisiae cln2 rad14 strain, active compounds read high
How it was run: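 Test compounds were added to cln2 rad14 yeast cultures; inhibition of growth was then determined by comparison with vehicle treatment.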

[11] = NCI Yeast Anticancer Drug Screen. Data for the bub3 strain (AID 167); details: S. cerevisiae bub3 mutant strain, active compounds read high
How it was run: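 Inhibition values come from growth of compound-treated mutant yeast normalised to vehicle-treated controls.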

[12] = NCI Yeast Anticancer Drug Screen. Data for the wt2 strain (AID 169);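 note: 0% = growth of vehicle-treated yeast cultures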; details: S. cerevisiae wt2 strain growth inhibition, active compounds read high
How it was run: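 The panel's yeast strains carry defined changes in DNA repair or cell cycle genes. Each strain is grown with compound, and growth loss is scored relative to vehicle.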

[13] = NCI Yeast Anticancer Drug Screen. Data for the mlh1 strain (AID 171);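 note: 0% = growth of vehicle-treated control cultures of the same strain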; details: S. cerevisiae mlh1 strain growth inhibition, active compounds read high
How it was run: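 Inhibition values reflect reduced yeast growth in the presence of compound, referenced to vehicle controls, using a strain chosen for its alteration in DNA repair or cell cycle control.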

[14] = NCI Yeast Anticancer Drug Screen. Data for the sgs1 strain (AID 173);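 note: 0% = growth of vehicle-only control cultures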; details: S. cerevisiae sgs1 mutant, active compounds read high
How it was run: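 Vehicle-treated cultures served as reference for growth inhibition of a yeast strain altered in DNA damage repair or cell cycle control after compound exposure.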

[15] = NCI Yeast Anticancer Drug Screen. Data for the mlh1 rad18 strain (AID 175); details: S. cerevisiae mlh1 rad18 strain growth inhibition, active compounds read high
How it was run: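 Inhibition values reflect reduced growth of mutant yeast versus vehicle-treated controls following compound exposure; the mutations affect DNA damage repair.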

[16] = NCI Yeast Anticancer Drug Screen. Data for the rad18 strain (AID 177); details: S. cerevisiae rad18 mutant growth inhibition, active compounds read high
How it was run: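 Steps: expose repair-mutant yeast to compound; measure growth; express as inhibition relative to vehicle control.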

[17] = at 5.0 µM (retest, dose inferred, filed as 0.5)
[18] = at 50.0 µM (retest, dose inferred, filed as 5.0)

Measured: growth inhibition

COC(=O)c1ccc([N+](=O)[O-])c(O)c1
active: [1]; at 100.0 µM 98% | [2]; at 100.0 µM 98% | [3]; at 33.0 µM 76% | [3]; at 100.0 µM 99% | [4]; at 100.0 µM 98% | [5]; at 50.0 µM 77.5% | [5]; at 100.0 µM 97% | [6]; [18] 75% | [6]; at 50.0 µM 85% | [6]; at 100.0 µM 99% | [7]; at 100.0 µM 98% | [8]; at 50.0 µM 89.7% | [9]; at 100.0 µM 98% | [11]; at 50.0 µM 78.9% | [11]; at 100.0 µM 99% | [12]; at 100.0 µM 99% | [13]; at 100.0 µM 99% | [14]; at 33.0 µM 81% | [14]; at 100.0 µM 98% | [15]; [18] 88% | [15]; at 50.0 µM 72.9% | [16]; at 100.0 µM 98%
inactive: [1]; at 1.2 µM -5% | [1]; at 3.7 µM -3% | [1]; at 11.0 µM 17% | [1]; at 33.0 µM 49% | [2]; at 1.2 µM -12% | [2]; at 3.7 µM -10% | [2]; at 11.0 µM 3% | [2]; at 33.0 µM 28% | [3]; at 1.2 µM -3% | [3]; at 3.7 µM -25% | [3]; at 11.0 µM 3% | [4]; at 1.2 µM -15% | [4]; at 3.7 µM -13% | [4]; at 11.0 µM -4% | [4]; at 33.0 µM 44% | [5]; at 1.2 µM -5% | [5]; at 3.7 µM -28% | [5]; [17] 2% | [5]; at 11.0 µM -17% | [5]; at 33.0 µM 37% | [5]; [18] 65% | [6]; at 1.2 µM -26% | [6]; at 3.7 µM -23% | [6]; [17] -7% | [6]; at 11.0 µM -4% | [6]; at 33.0 µM 35% | [7]; at 1.2 µM -16% | [7]; at 3.7 µM -13% | [7]; at 11.0 µM -7% | [7]; at 33.0 µM 27% | [8]; [17] 5% | [8]; [18] 4% | [9]; at 1.2 µM -6% | [9]; at 3.7 µM 1% | [9]; at 11.0 µM 1% | [9]; at 33.0 µM 35% | [10]; [17] -2% | [10]; [18] 65% | [10]; at 50.0 µM 58.3% | [11]; at 1.2 µM -22% | [11]; at 3.7 µM -31% | [11]; [17] -7% | [11]; at 11.0 µM -20% | [11]; at 33.0 µM 6% | [11]; [18] 56% | [12]; at 1.2 µM 3% | [12]; at 3.7 µM 7% | [12]; at 11.0 µM 4% | [12]; at 33.0 µM 63% | [13]; at 1.2 µM -4% | [13]; at 3.7 µM -1% | [13]; at 11.0 µM 7% | [13]; at 33.0 µM 67% | [14]; at 1.2 µM 22% | [14]; at 3.7 µM 32% | [14]; at 11.0 µM 21% | [15]; [17] -28% | [16]; at 1.2 µM -9% | [16]; at 3.7 µM -2% | [16]; at 11.0 µM 8% | [16]; at 33.0 µM 52%

From PubChem BioAssay (NCI)
